# Results: the supplement of paper PMC10503962
# Test system: Trichuris muris adult worms
# Assay: mean motility score (Paragon pixel variance) of adult worms (arbitrary units); higher = more motile worms, i.e. less anthelmintic effect; extreme values may be limits of the assay
# Details: 100 µM; 24 h
# Method in brief: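 Motility score was obtained through Paragon pixel-variance analysis and averaged across replicate wells. To generate it, single adult Trichuris muris worms taken from infected NOD SCID mice were kept for 24 h at 37°C and 5% CO2 in 96-well plates, each well holding 100 μL RPMI-1640 plus antibiotics and drug at 100 μM (1% v/v DMSO). The plates were then recorded on an automated phenotyping platform (200 frames, 100 ms apart).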
row,SMILES,mean motility score
1,O=C(c1ccccc1)c1ccc2n1CCC2C(=O)O (stereo not drawn) [ketorolac],2460
2,OCc1ccccc1 [benzyl alcohol],2390
3,CC1=CC(=O)c2ccccc2C1=O [menadione],361
4,Cc1onc(-c2ccccc2)c1-c1ccc(S(N)(=O)=O)cc1 [valdecoxib],3610
5,Cl.Cl.NCCc1c[nH]cn1 [histamine dihydrochloride],2750
6,O=C(CCCN1CC=C(n2c(O)nc3ccccc32)CC1)c1ccc(F)cc1 [droperidol],2120
7,OCCN1CCN(CCCN2c3ccccc3Sc3ccc(Cl)cc32)CC1 [perphenazine],175
8,CSc1ccc(C(=O)c2nc(O)[nH]c2C)cc1 [enoximone],1970
9,CN(C)CCC=C1c2ccccc2CCc2ccccc21.Cl [amitriptyline hydrochloride],0
10,CCCc1nc2c(C)cc(-c3nc4ccccc4n3C)cc2n1Cc1ccc(-c2ccccc2C(=O)O)cc1 [telmisartan],1900
11,Nc1cc(C(F)(F)F)c(-c2cc(N3CCOCC3)nc(N3CCOCC3)n2)cn1 [buparlisib],3960
12,NC[C@H](O)c1ccc(O)c(O)c1 [noradrenaline],3120
13,NCCS [cysteamine],2360
14,C[C@@](Cc1ccc(O)c(O)c1)(NN)C(=O)O [S-carbidopa],3900
15,Cc1ncc([N+](=O)[O-])n1CC(C)O (stereo not drawn) [secnidazole],2540
16,CC(C)(Oc1ccc(C2CC2(Cl)Cl)cc1)C(=O)O (stereo not drawn) [ciprofibrate],2070
17,Cc1ccc(-c2ncc(Cl)cc2-c2ccc(S(C)(=O)=O)cc2)cn1 [etoricoxib],3660
18,CC[N+](C)(C)c1cccc(O)c1.[Cl-] [edrophonium chloride],2890
19,Nc1nc(N)c2nc(-c3ccccc3)c(N)nc2n1 [triamterene],2070

row,SMILES,mean motility score
1,Cc1cn([C@H]2C=C[C@@H](CO)O2)c(=O)[nH]c1=O [stavudine],2180
2,CCn1cc(C(=O)O)c(=O)c2cc(F)c(N3CCNCC3)cc21 [norfloxacin],1950
3,CCCC(=O)O[C@]1(C(=O)COC(C)=O)CC[C@H]2[C@@H]3C[C@H](F)C4=CC(=O)C=C[C@]4(C)[C@@]3(F)[C@@H](O)C[C@@]21C [difluprednate],3520
4,CC12CC3CC(C)(C1)CC(N)(C3)C2.Cl [memantine hydrochloride],2620
5,N[C@@H]1CONC1=O [cycloserine],3930
6,CC(C)c1c(C(=O)Nc2ccccc2)c(-c2ccccc2)c(-c2ccc(F)cc2)n1CC[C@@H](O)C[C@@H](O)CC(=O)O [atorvastatin],2620
7,CS(=O)(=O)OCCCCOS(C)(=O)=O [busulfan],3180
8,O=C1NC(=O)C(c2ccccc2)(c2ccccc2)N1 [phenytoin],2510
9,C[C@H]1O[C@@H](n2cc(F)c(=O)[nH]c2=O)[C@H](O)[C@@H]1O [doxifluridine],2010
10,Nc1ccc(C(=O)Oc2ccccc2)c(O)c1 [phenyl aminosalicylate],1040
11,CCCNCC(O)COc1ccccc1C(=O)CCc1ccccc1 (stereo not drawn) [propafenone],1050
12,NC(=O)N1c2ccccc2C=Cc2ccccc21 [carbamazepine],3020
13,CCCCc1nc(Cl)c(CO)n1Cc1ccc(-c2ccccc2-c2nn[nH]n2)cc1 [losartan],3650
14,CCN(CC)CCOC(=O)C1(C2CCCCC2)CCCCC1.Cl [dicyclomine hydrochloride],4250
15,Nc1ccc(S(=O)(=O)Nc2ncccn2)cc1 [sulfadiazine],2030
16,COc1ccc2[nH]cc(CCNC(C)=O)c2c1 [melatonin],4410
17,CC1(C)S[C@@H]2[C@H](NC(=O)COc3ccccc3)C(=O)N2[C@H]1C(=O)O [penicillin V],1470
18,O=C(O)[C@@H](O)[C@H](O)C(=O)O [tartaric acid],3400
19,COc1ccc(Cl)cc1C(=O)NCCc1ccc(S(=O)(=O)NC(=O)NC2CCCCC2)cc1 [glyburide],2300
